# Laboratory results reported in PubChem BioAssay AID1490 (National Center for Advancing Translational Sciences (NCATS), 2009).
# Where “and” joins values, the source holds several entries; their conditions need not be identical. Equal entries are not always repeated. Hit rate of the full screen: of about 310,000 compounds, about 11,000 (3.5%) were called active. Inconclusive results (about 4%) are left out. Only a selection was taken, and actives are over-represented in it overall. A number with no mark means an inactive call. The call rests on the fitted dose curve; in most records, active means well fitted inhibition curve with a large enough effect; inconclusive means small, poorly fitted or top-dose-only effect, or another doubt; inactive means no such curve, though single readings can be large or run the other way.
# Target: 4'-phosphopantetheinyl transferase ffp (Bacillus subtilis) (UniProt Q9F4F7)
# Assay: qHTS Assay for Inhibitors of Bacillus subtilis Sfp phosphopantetheinyl transferase (PPTase);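 further: the enzyme is Sfp with the accession as filed and its product quenches rhodamine fluorescence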;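 on largest response in the series, negative = inhibition: 0% = enzyme reaction without inhibitor and -100% = no enzyme wells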
# Settings: Biochemical Sfp PPTase activity
# Procedure, shortened: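 Reaction rates are the 30-min fluorescence difference (ex 525, em 598 nm) in wells containing 15 nM Sfp, 5 uM rhodamine-CoA and 12.5 uM BHQ-2-YbbR at pH 7.6 with 10 mM MgCl2.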
# Potency means the concentration at half of the fitted maximal effect.
SMILES,"largest response in the series, negative = inhibition",Potency
CCc1ccc(S(=O)(=O)N/N=C\c2ccc([N+](=O)[O-])o2)cc1,,56.2 µM (active)
Cc1ccn2c(=O)c(C(=O)NCCC3=CCCCC3)c(O)nc2c1,-5.56%,
Cc1cccc(NC(=O)NC(=S)NC(=O)c2ccccc2)c1,18.4%,
CCOc1ccc(-c2nnn(CC(=O)N3CCN(c4ccc(OC)cc4)CC3)n2)cc1OCC,20.4%,
C=CCn1c(C23CC4CC(CC(C4)C2)C3)n[nH]c1=S,14.6%,
Cn1nc(-c2ccccc2)c2cc([N+](=O)[O-])ccc21,15.4%,
CC(=O)N1C(=O)/C(=C2\SC(=S)N(NC(=O)c3ccc(O)cc3)C2=O)c2ccccc21,,50.1 µM (active)
COC(=O)c1ccc(NC(=O)CSc2nnc(CNc3ccc(OC)cc3)n2C)cc1,7.16%,
COc1ccc(OC)c(-c2c(=O)n(OCc3ccccc3Br)c3ccccc3[n+]2[O-])c1,9.79%,
O=C(O)CCCCCCCCc1cn(CN2C(=O)c3ccccc3C2=O)nn1,-11%,
COCCCNC(=O)C1CC(=O)N(CCc2ccccc2)C1 (stereo not drawn),9.12%,
Cc1cc(=O)[nH]c(N/N=C/c2ccc3c(c2)OCCO3)n1,,56.2 µM (active)
O=C(O)c1cc(S(=O)(=O)N(Cc2ccccc2)c2ccccc2)ccc1Cl,19%,
COc1ccc(N2CCN(C(=O)CSc3nc4cc(OC)c(OC)cc4cc3C#N)CC2)cc1,,63.1 µM (active)
COc1cccc(-n2c(=S)sc3c(=O)n(-c4ccccc4OC)c(SCC4OCCO4)nc32)c1,-1.29%,
Cc1ccc2nc(N(CCN(C)C)C(=O)C3=COCCO3)sc2c1,5.53%,
Cc1ccc2c(c1)N(CC(=O)NCCc1ccc(Cl)cc1)C(=O)c1cccnc1O2,-4.46%,
Cc1ccc(CNCc2ccc3c(c2)OCO3)c(C)c1,-14.4%,
CCOc1cc(C(=S)N2CCOCC2)ccc1OS(=O)(=O)c1ccc(Br)cc1,22.9%,
COC(=O)C(C(=O)OC)C1c2ccccc2C=C(C2CC2)N1C(=O)OC (stereo not drawn),22.5% and 27.4%,

SMILES,"largest response in the series, negative = inhibition",Potency
CC(=O)c1cccc(NC(=O)COc2ccc(S(=O)(=O)N3CCOCC3)cc2)c1,14.4%,
O=C(Nc1ccnn1C1CCN(C/C=C/c2ccc(F)cc2)CC1)C1CCCC1,-2.59%,
CC(C)(C)OC(=O)NCCCCC1=CC2=CC(=O)C(C)(OC(=O)c3cccs3)C(=O)C2=CO1 (stereo not drawn),-1.92%,
COc1cccc(OCC(=O)NNC(=O)c2cnccn2)c1,-17.6%,
Cc1cc(F)ccc1N1CCC(N2CCN(C)C(CCO)C2)CC1 (stereo not drawn),6.62%,
CCOCCCNC(=S)Nc1ccc2nc(N3CCN(CC)CC3)cc(C)c2c1,10.7%,
COc1ccccc1C(=O)N/C(=C/c1ccc2c(c1)OCO2)C(=O)Nc1cccc(C(=O)O)c1,-9.69%,
Cc1nc2sc(C(c3ccco3)N3CCOCC3)c(O)n2n1 (stereo not drawn),-2.77%,
CN(C)/C=C1/C(=O)Nc2ccccc21,-6.73%,
N#Cc1c(-c2ccc(Cl)cc2)c2c([nH]c1=S)CCCC2,-5.85%,
COc1ccc(C(=O)CSc2n[nH]c(N)n2)cc1,,56.2 µM (active)
CCOC(=O)Cn1c(=O)n(Cc2ccc(OC)cc2)c(=O)c2cccnc21,13%,
Cc1ccc(C)c(SCc2nc3sc(C(=O)O)c(C)c3c(=O)[nH]2)c1,-17.2%,
Nc1scc[n+]1Cc1cccc2cccnc12,17.3%,
O=C(NCCCN1CCOCC1)c1cc2c(s1)CCC2,23.9%,
N#Cc1ccc(/C=C2\CCn3c2nc2cc(C(=O)O)ccc2c3=O)cc1,31.1%,
Cc1ccc(NC(=O)O[C@@H]2C(=O)c3cc(Br)ccc3O[C@H]2c2ccc3c(c2)OCO3)cc1Br,-5.42%,
COc1ccc(CCNC(=O)Cc2ccc(C)cc2)cc1OC,,39.8 µM (active)
COc1ccc(S(=O)(=O)N2CCN(C)CC2)c(C)c1,13.7%,
CSc1nc2ccccc2c(=O)n1Cc1ccc(F)cc1,-16.2%,

SMILES,"largest response in the series, negative = inhibition",Potency
O=S(=O)(c1ccc(NC(=S)NN=C(C2CC2)C2CC2)cc1)N1CCOCC1,,44.7 µM (active)
CC(C)CCNc1nc(N2CCCC2)c2c(c1C#N)CCN(C)C2,,70.8 µM (active)
Cc1cccnc1NC(=O)CSc1nnc(COc2ccc(C(C)C)cc2)n1C,-2.86%,
O=[N+]([O-])c1ccc(N(CCO)Cc2ccccc2)c([N+](=O)[O-])c1,3.62%,
Cn1c(CNc2nc(-c3ccccc3)cs2)nnc1SCC(=O)c1ccccc1,3.73%,
N#Cc1c(C(F)(F)F)cc(-c2ccc(Cl)cc2)nc1SCC(=O)O,7.84%,
COc1ccc(CCN2C(=O)CC(N3CCC(C(N)=O)CC3)C2=O)cc1OC (stereo not drawn),,50.1 µM (active)
Cc1occc1C(=O)NC1CCCN(Cc2ccc(CC(C)C)cc2)C1 (stereo not drawn),10%,
COc1ccccc1NC(=O)CCC(=O)N1CC(C)Oc2ccc(C)cc21 (stereo not drawn),6.52%,
O=C(c1ccncc1)c1ccc([N+](=O)[O-])cc1,13.2%,
Cc1cc(=O)oc2c3c(cc(OCC(=O)NCCC(=O)N[C@@H](C)C(=O)O)c12)OC(C)(C)CC3,2.46%,
CCN(CC)c1ccc(/C=N/Nc2nc(C)cc(=O)[nH]2)cc1,-16.8%,
O=C(/C=C/c1ccco1)Nc1cccc(-c2nc3ccccc3[nH]2)c1,,25.1 µM (active)
Cc1cccc(C)c1NC(=O)NC1=CCCN1C,20.1%,
CCCn1nnnc1NCc1ccc(OC)cc1,10.3%,
c1ccc(Nc2n[nH]nc2-c2ccccc2)cc1,1.39%,
CCOc1cc(/C=N/NC(=O)c2cc(-c3ccccc3)nc3ccccc23)ccc1O,10.1%,
Cc1ccc2c(=O)cc(C(=O)NCCc3ccc(S(N)(=O)=O)cc3)oc2c1C,15.4%,
